Source: PubChem
NF-kB neuron act: raises NF-kB expression in human neuronal cells | NF-kB reporter expression; stronger effect = higher value | AID 1239 | hit rate 1.6% among 190,000 | fold change at 12.5 µM; in the data active means fold change above about 3.3
Hsp70 activator: Hsp70 transcriptional activation, primary screen; HeLa Hsp70 promoter luciferase reporter, luminescence; scaled: vehicle 0, proteasome-inhibitor control 100%; activation, % at 10 µM; hit rate 0.04% among 200,000;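 active means activation above the mean across all tested compounds plus 3 SD, cutoff set per campaign, cut at about 5.5% in these data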;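 further: 100% = MG132 at 30 µM as the positive control and 0% = DMSO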
STAT1 activator: STAT1 signaling activation; NIH 3T3 STAT1-luciferase reporter, IFN-gamma, luminescence; 100% = IFN-gamma alone, no compound; activation (% of control), % at 5.5 µM; hit rate 2.6% among 200,000; AID 932;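 active means activation above the screen-wide mean activation plus 3 SD, cut at about 130% in these data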;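 further: raw ratio to IFN-gamma control signal so 100% means no change and 0% no light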
APP 5'UTR act: activates APP 5'UTR luciferase reporter | AID 1276 | SH-SY5Y APP 5'UTR luciferase reporter, luminescence; zero percent = DMSO vehicle wells | hit rate 1% among 190,000 | activation, % at 2 µM;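 active means activation above a set limit, based on mean plus 3 SD of controls, cut at about 140% in these data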
APP transl inh: APP translation inhibition | hit rate 0.82% among 190,000 | AID 1285 | SH-SY5Y APP 5'UTR-luciferase reporter, luminescence | inhibition, % at 2 µM;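 active means inhibition above a set limit, derived from the sample mean plus 3 SD, cut at about 45% in these data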
Wee1 degr inh: human Wee1 degradation inhibition, primary screen; AID 1321; HeLa Luc-Wee1K328M stability, luciferase luminescence; 100% = proteasome inhibitor MG132 effect; P30291; reporter increase, % at 5 µM; hit rate 1.2% among 220,000;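 active means activation above the mean of all tested compounds plus 3 SD, set per screening run, cut at about 8.8% in these data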;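 further: cells exposed to compound for 20 h before luminescence read; 0% = DMSO alone and 100% = MG132 at 30 µM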
Target sequence (P30291 whole entry K328M): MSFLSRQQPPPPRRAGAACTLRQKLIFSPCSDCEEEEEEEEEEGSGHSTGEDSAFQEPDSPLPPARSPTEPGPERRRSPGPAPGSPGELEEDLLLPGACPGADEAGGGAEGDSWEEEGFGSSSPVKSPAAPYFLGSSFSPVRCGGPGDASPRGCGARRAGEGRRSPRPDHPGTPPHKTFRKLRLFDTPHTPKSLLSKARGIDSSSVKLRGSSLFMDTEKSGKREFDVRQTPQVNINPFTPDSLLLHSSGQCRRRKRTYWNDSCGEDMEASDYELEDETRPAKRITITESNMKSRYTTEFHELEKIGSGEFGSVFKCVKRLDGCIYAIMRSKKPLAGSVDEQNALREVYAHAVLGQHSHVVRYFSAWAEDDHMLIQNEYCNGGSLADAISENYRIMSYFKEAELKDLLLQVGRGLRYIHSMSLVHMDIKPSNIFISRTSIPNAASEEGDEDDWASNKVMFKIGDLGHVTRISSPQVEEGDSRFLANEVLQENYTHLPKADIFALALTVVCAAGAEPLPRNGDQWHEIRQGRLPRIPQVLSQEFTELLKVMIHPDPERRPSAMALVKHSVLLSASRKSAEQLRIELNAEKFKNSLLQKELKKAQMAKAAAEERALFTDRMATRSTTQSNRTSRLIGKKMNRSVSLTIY
* hit, by the source's call; · = no result given. Shown are actives, neighbours in structure and some others; about 4.8% of the full set was active somewhere.

SMILES	NF-kB neuron act	Hsp70 activator	STAT1 activator	APP 5'UTR act	APP transl inh	Wee1 degr inh
Cc1ccc(C(=O)Nc2ncc(Cc3ccc(F)cc3)s2)o1	7.88*	0.2	126.4	133.7	-133.7	1.0
O=C(c1nnsc1S(=O)c1ccc(Cl)cc1)N1CCOCC1 (configuration not stated)	0.51	0.4	75.7	-47.8	47.8*	1.3
Cc1cc(NC(=O)CCCC(=O)OCC(F)(F)C(F)F)cc(C)c1C(=O)O	1.07	0.1	100.1	10.1	-10.1	-1.6
CCC(C)NC(=O)CC(NS(=O)(=O)c1ccc(NC(C)=O)cc1)C(C)C (configuration not stated)	0.99	-0.1	100.0	0.6	-0.6	9.8*
COc1ccccc1Nc1nc(N)nc(CSc2nccn2C)n1	1.33	-0.1	109.4	8.1	-8.1	5.4
CC(OC(=O)c1cccc(S(=O)(=O)Nc2cccc(C(F)(F)F)c2)c1)C(=O)Nc1ccc2c(c1)OCCO2 (configuration not stated)	1.33	-0.2	100.8	2.2	-2.2	9.2*
O=C(Nc1nc(-c2ccc(Cl)s2)cs1)c1ccco1	2.19	-0.2	129.5*	69.9	-69.9	1.3
Fc1ccc(Cn2ccc(-c3cnc(-c4ccccc4)s3)n2)cc1	2.64	-0.1	131.2*	17.8	-17.8	2.1
COCCn1c(SCC(N)=O)nc2c(c1=O)SC(C)C2 (configuration not stated)	1.03	0.2	103.1	16.4	-16.4	0.4
O=C(NCc1nc2ccccc2[nH]1)c1ccco1	1.26	0.2	107.8	-11.5	11.5	0.6
COC(=O)CC1NCCNC1=O (configuration not stated)	1.14	-0.1	101.9	14.1	-14.1	-2.2
CC(=C/c1ccc(C(C)C)cc1)/C=N/NC(=O)CSc1ccccn1	0.84	-0.2	148.7*	50.7	-50.7	1.8
O=c1[nH]c(=O)c2ncc(-c3ccc(Cl)cc3)nc2[nH]1	0.94	0.1	113.9	15.6	-15.6	-0.2
CC(C)=CC(=O)OCC(=O)Nc1ccc(F)cc1Cl	1.2	-0.1	101.4	0.8	-0.8	2.2
O=C(NCc1ccccc1)C(Cc1ccccc1)NS(=O)(=O)c1cccc2nsnc12 (configuration not stated)	0.79	-0.5	98.9	-11.3	11.4	-1.4
COc1ccc(N2CC(O)=C(c3nc4ccccc4s3)C2=N)cc1	1.15	0.0	109.3	14.1	-14.1	-2.3
NC(=O)CCCc1nc(-c2ccccc2Cl)no1	1.04	-0.2	106.0	9.8	-9.8	10.3*
O=C(Nc1ccc([N+](=O)[O-])cc1)Nc1nc(-c2ccc(Cl)s2)cs1	0.79	-0.2	98.5	-56.2	56.3*	0.2
Cc1cc(NC(=O)c2ccc3c(c2)OCCO3)ccc1NC(=O)c1cc2ccccc2o1	0.43	-0.3	110.7	27.7	-27.7	-0.6
C(=C\c1ccco1)/C=N/n1cnnc1	1.01	-0.3	102.6	7.5	-7.5	9.7*
Nc1ccc2nc(Cc3ccccc3)[nH]c2c1	·	·	·	24.3	-24.3	-3.5
COc1cccc(/C=N/NC(=O)NC2CCCCC2)c1O	·	·	·	·	·	10.2*
CN(c1ccccc1)S(=O)(=O)c1cccc(C(=O)NNC(=O)c2ccccc2)c1	1.3	-0.4	80.4	0.9	-0.9	1.8
Cc1cc(C)c2nc3nc(C)c(C)cc3c(N)c2c1	0.84	0.5	142.7*	-4.3	4.3	0.9
Cc1noc(N)c1C(=O)Nc1ccc(C(C)(C)C)cc1	3.97*	-0.1	142.9*	74.7	-74.7	-0.9
SMILES	NF-kB neuron act	Hsp70 activator	STAT1 activator	APP 5'UTR act	APP transl inh	Wee1 degr inh
CCOc1cc(CNCCc2ccc(S(N)(=O)=O)cc2)ccc1OCC(=O)NC1CCCCC1	0.4	-0.3	100.6	-65.4	65.4*	3.9
Cc1cc(C(=O)CN2C(=O)NC(C)(c3ccccc3)C2=O)c(C)n1CC1CCCO1 (configuration not stated)	0.64	-0.3	94.3	7.4	-7.4	2.7
Cn1ccnc1Sc1ccc(C=O)cc1[N+](=O)[O-]	1.11	-0.3	100.5	-7.7	7.7	-1.5
O=C(Nc1nnc(-c2ccccc2F)s1)Nc1ccccc1F	1.05	-0.2	108.9	63.8	-63.8	2.4
CC(C)c1ccc(NC(=S)NNC(=O)c2cccs2)cc1	2.69	0.3	144.3*	80.8	-80.8	-0.7
CCc1ccccc1NC(=S)NN	0.93	0.0	102.6	-91.6	91.6*	-0.1
O=C(Nc1nc(-c2ccccn2)cs1)c1ccc(Cl)s1	2.02	-0.3	101.3	-77.2	77.2*	10.0*
O=C(NCCSc1ccccc1)c1ccccc1	4.69*	0.0	142.2*	171.4*	-171.4	5.9
Cc1cccc(C(=O)Nc2ccc(O)cc2)c1	2.78	-0.2	113.6	23.6	-23.6	-1.0
CCOC(=O)c1sc(=NC(=O)c2cccc(OC)c2)n(C)c1C	1.24	-0.1	122.8	5.0	-5.0	-2.4
COc1ccc(-c2csc(NC(=O)C3CCCCN3S(=O)(=O)c3ccccc3)n2)cc1 (configuration not stated)	0.79	-0.1	87.1	0.6	-0.6	10.0*
Cc1ccccc1C(=O)Nc1ccc(Br)cn1	3.82*	0.8	133.8*	110.8	-110.8	-2.0
COc1cc(/C=C2\COC/C(=C\c3ccc(O)c(OC)c3)C2=O)ccc1O	·	·	·	·	·	-3.5
Cc1ccc(C(=O)N2CCN(c3ccc([N+](=O)[O-])c(N4CCOCC4)c3)CC2)cc1	0.56	-0.3	109.0	-12.4	12.4	1.0
O=C(Nc1ccccc1-c1nc2ccccc2s1)c1cccnc1	1.18	-0.2	97.8	-8.8	8.8	-1.7
COc1ccc(N(CC(=O)NCCSc2ccccn2)S(C)(=O)=O)cc1	1.15	-0.1	96.3	5.9	-5.9	-2.9
N/C(=N\OC(=O)c1ccco1)c1ccc(Cl)cc1	1.1	-0.2	137.1*	158.4*	-158.4	3.3
CC(C)N(CCO)C(=O)C(c1ccccc1)c1ccccc1	1.34	-0.1	95.3	-4.3	4.3	10.8*
Cc1[nH]c(=S)[nH]c(=O)c1CCC1OCCO1	·	·	·	·	·	-1.6
COc1ccc(OC)c(NC(=O)C(=O)/C=C(\O)c2cc(OC)ccc2OC)c1	0.49	-0.2	90.6	-12.0	12.0	-2.5
Nc1nn(-c2ccccc2)c(N)c1N=Nc1cccc(F)c1	·	·	·	·	·	8.8
Cc1ccc(C(C)C)c(OCC(=O)N/N=C/C2CCCCC2)c1	1.3	0.1	103.3	-15.8	15.9	9.2*
O=C(COCC(=O)N/N=C/c1ccccc1F)N/N=C/c1ccccc1F	1.22	-0.4	102.6	4.3	-4.3	-2.4
CCOC(=O)c1ccc(NC(=O)c2cc3ccccc3o2)cc1	1.77	-0.2	112.7	23.9	-23.9	-0.4
COc1ccccc1C(=O)O/N=C(\N)c1ccccc1Cl	2.68	0.1	138.8*	49.3	-49.3	6.4
Cc1cc2nc[nH]c2cc1[N+](=O)[O-]	0.91	-0.2	103.8	-6.3	6.3	0.9
